The other results are listed elsewhere or left out. Results filed as inconclusive are left out. Activity calls are given as the source filed them.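 Rule for the calls, unless noted: active = thallium entry rate above the same plate's blocked-transporter control wells by more than 3 SD; inconclusive = the two repeat wells disagree; inactive = the rest.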
What was measured:
[1] = target: Solute carrier family 12 member 5 (Homo sapiens) (UniProt Q9H2X9); assay: retest of KCC2 transport modulators without sodium – cell-based, HEK293 KCC2, thallium flux, secondary assay, confirmation (AID 1713;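 active = thallium flux slope above the same plate's solvent-only control mean plus 3 SD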); conditions: FluoZin2 fluorescence, at 10 µM, stronger effect = higher value
Solute carrier family 12 member 5 (Homo sapiens), sequence (Q9H2X9 whole entry, looked up): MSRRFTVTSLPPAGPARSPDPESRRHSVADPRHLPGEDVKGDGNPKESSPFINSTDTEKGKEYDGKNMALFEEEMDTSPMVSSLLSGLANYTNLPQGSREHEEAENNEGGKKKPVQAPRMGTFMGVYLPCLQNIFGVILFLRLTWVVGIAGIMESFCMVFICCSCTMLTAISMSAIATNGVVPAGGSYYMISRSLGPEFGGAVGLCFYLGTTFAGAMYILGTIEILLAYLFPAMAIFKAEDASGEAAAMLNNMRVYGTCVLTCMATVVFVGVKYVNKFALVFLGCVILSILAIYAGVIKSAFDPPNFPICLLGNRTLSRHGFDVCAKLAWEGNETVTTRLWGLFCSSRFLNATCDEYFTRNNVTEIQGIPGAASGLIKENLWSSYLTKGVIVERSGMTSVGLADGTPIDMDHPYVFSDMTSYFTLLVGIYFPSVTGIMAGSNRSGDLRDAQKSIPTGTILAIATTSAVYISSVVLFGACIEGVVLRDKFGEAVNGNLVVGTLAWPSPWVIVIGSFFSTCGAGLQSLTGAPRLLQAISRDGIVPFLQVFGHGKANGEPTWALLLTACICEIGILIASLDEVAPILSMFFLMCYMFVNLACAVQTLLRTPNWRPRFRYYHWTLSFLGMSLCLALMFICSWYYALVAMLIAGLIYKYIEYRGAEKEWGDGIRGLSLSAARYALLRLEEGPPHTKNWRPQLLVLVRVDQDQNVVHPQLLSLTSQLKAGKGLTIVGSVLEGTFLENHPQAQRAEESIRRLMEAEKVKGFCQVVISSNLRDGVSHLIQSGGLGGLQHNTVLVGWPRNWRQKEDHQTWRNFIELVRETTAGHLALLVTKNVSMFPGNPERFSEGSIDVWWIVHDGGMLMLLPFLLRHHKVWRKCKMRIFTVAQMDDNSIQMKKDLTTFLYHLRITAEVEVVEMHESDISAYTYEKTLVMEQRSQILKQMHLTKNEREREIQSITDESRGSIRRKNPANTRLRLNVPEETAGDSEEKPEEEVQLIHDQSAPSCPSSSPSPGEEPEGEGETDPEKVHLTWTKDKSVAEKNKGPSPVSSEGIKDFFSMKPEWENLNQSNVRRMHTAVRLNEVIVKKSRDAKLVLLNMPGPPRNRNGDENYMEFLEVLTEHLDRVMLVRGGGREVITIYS

[2] = PubChem AID 1714; conditions: HEK293-KCC2 + bumetanide/ouabain, thallium flux FluoZin2; at 10 µM; stronger effect = higher value;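 note: raw slope of fluorescence over initial fluorescence between 10 and 20 s after thallium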
[3] = target: Solute carrier family 12 member 5 (Homo sapiens) (UniProt Q9H2X9); assay: retest of KCC2 transport modulation, ouabain-free – cell-based, HEK293 KCC2, thallium flux, FluoZin2, secondary assay 2, confirmation (AID 1715;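 active = thallium flux slope more than 3 SD above or below the plate's solvent-only control mean, mostly below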;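 note: raw slope with 0.1% DMSO as baseline and bumetanide as block control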); conditions: HEK293-KCC2, thallium flux FluoZin2 fluorescence; at 10 µM; actives lie on both sides; F/F0 rise rate, 10–20 s post-thallium
[4] = target: Solute carrier family 12 member 5 (Homo sapiens) (UniProt Q9H2X9); assay: modulation of KCC2 thallium flux in HEK cells – cell-based, ouabain, retest, confirmation (AID 1717;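 active = thallium flux slope beyond 3 SD from same-plate DMSO control mean in most replicates, usually higher, sometimes lower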;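 note: slope of initial-normalized fluorescence between seconds 10 and 20 after thallium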); conditions: HEK293-KCC2, thallium flux FluoZin2 fluorescence, at 10 µM, bidirectional: low = inhibitor, high = activator
[5] = native HEK Tl+ uptake effects, second counter-screen – HEK cells, counterscreen 2, counter-screen for KCC2 modulator project, confirmation (AID 1718;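 active = thallium flux slope above the same plate's solvent-control mean plus 3 SD in both duplicate wells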;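 note: run without ouabain in cells lacking the KCC2 cotransporter; slope of fluorescence scaled to its starting value between 10 and 20 s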); conditions: HEK293 parental, thallium flux FluoZin-2 fluorescence slope; at 10 µM
[6] = compound effects on native HEK Tl+ uptake – HEK cells, counterscreen 1, counter-screen for KCC2 modulator project, confirmation (AID 1716;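 active = thallium flux rate significantly above the same plate's solvent-only control wells, beyond their mean plus 3 SD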); conditions: HEK293 parental cells, thallium flux FluoZin2, ouabain; at 10 µM; baseline-ratio fluorescence slope, 10–20 s after thallium
[7] = inhibitors of TNFa-induced NFkB p65 translocation, primary screen, imaging, HUVEC, MLSMR starter and 10KST1 sets (AID 438;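 active = inhibition above 20% together with a positive visual image hit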;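 note: compound added about 3h40 before a 20 min TNFalpha stimulation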;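 for inhibition: signal is the nuclear over cytoplasmic p65 intensity ratio per well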); conditions: HUVEC TNFa-induced p65 nuclear translocation; cell count: measured here: nuclei count (cytotoxicity indicator), at 2.08 µM; inhibition: at 2 µM, stronger effect = higher value, 0% TNFa-plus-vehicle, 100% no-TNFa wells
[8] = reduction of polyQ htt aggregates in cells – imaging, exon1htt(103Q)mCFP cells, high-content imaging, primary screen (AID 483;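 active = visual image review flags a hit and inhibition of aggregation exceeds 20%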;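 note: compound exposure lasted 3 days before fixation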;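 for nuclei count: percent of the per-plate median nuclei count of sample wells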); conditions: exon1htt(103Q)mCFP cell line, aggregate imaging, at 2 µM; inhibition of aggregation: stronger effect = higher value; nuclei count: measured here: cell count, toxicity
[9] = endothelial E-selectin expression blockers – imaging, HUVEC, immunofluorescence, MLSMR starter and 10KST1 sets, primary screen (AID 487;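 active = visually confirmed hit in the image check and inhibition above 20%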;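 for inhibition: signal is fraction of cell area covered by stained E-selectin grains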;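 for nuclei count: 100% = median nuclei count of all wells on the same plate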); conditions: HUVEC TNFalpha-induced E-selectin immunofluorescence imaging, at 2 µM; inhibition: stronger effect = higher value; nuclei count: measured here: cell number, toxicity
[10] = target: Voltage-gated potassium channel subunit beta-2 (Rattus norvegicus) (UniProt P62483); assay: inhibitors of rat Kvbeta2 reductase activity – biochemical, NADPH fluorescence, primary screen (AID 622;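 active = fluorescence slope higher than the sample average by over 3 SD, cut at about -0.22 in these data, passing the limit was not always enough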;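 note: slope of raw intensity against log time taken from 70 to 1610 s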); conditions: recombinant KvBeta, 4-cyanobenzaldehyde reduction, at 10 µM, stronger effect = higher value
Voltage-gated potassium channel subunit beta-2 (Rattus norvegicus), sequence (P62483 whole entry, looked up): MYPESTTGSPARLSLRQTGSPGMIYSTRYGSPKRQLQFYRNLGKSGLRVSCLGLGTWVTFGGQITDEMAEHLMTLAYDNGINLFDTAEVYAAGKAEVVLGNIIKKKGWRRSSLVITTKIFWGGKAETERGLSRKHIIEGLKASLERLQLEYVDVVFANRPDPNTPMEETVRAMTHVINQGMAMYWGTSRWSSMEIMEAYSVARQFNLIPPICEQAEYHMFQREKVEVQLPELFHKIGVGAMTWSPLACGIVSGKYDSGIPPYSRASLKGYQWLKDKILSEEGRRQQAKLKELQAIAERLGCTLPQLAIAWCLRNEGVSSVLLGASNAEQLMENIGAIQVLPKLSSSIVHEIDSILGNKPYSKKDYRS

[11] = target: Voltage-gated potassium channel subunit beta-2 (Rattus norvegicus) (UniProt P62483); assay: enhancers of rat Kvbeta2 NADPH turnover – biochemical, NADPH fluorescence, primary screen (AID 623;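 active = NADPH fluorescence slope more negative than the mean of all samples by about 3 SD, 99.7% confidence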;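 note: fluorescence intensity change per second fitted from 20 to 320 s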); conditions: Recombinant KvBeta, NADPH fluorescence decrease slope, 10 min; at 10 µM; stronger effect = lower value
[12] = target: Alpha-2C adrenergic receptor (Homo sapiens) (UniProt P18825); assay: compounds altering alpha2C-coupled GIRK flux – cell-based, HEK293 alpha2C/GIRK1/2, thallium flux, primary screen (AID 624;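 active = fluorescence slope after compound addition differing from the mean of all screened samples at 99.7% confidence, in either direction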;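 note: slope of fluorescence ratio to pre-addition baseline per second over 15 to 24 s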); conditions: thallium flux BTC fluorescence, at 10 µM, actives lie on both sides
Alpha-2C adrenergic receptor (Homo sapiens), sequence (P18825 whole entry, looked up): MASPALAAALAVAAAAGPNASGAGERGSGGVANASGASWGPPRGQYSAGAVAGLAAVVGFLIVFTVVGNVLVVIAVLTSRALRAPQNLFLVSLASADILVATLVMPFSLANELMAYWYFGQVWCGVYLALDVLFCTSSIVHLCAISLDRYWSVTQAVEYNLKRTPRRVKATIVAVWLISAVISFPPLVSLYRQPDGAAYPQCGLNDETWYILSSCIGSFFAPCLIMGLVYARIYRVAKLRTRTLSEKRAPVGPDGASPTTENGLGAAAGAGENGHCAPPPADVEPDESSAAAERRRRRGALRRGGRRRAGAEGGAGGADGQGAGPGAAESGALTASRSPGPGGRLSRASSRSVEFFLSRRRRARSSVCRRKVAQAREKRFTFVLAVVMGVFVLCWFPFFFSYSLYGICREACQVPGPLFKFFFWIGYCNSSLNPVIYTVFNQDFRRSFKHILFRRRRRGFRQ

[13] = inhibitors of larval lipid processing in zebrafish, primary screen, whole organism, PED6 fluorescence, gall bladder and intestine (AID 686;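 active = a full or partial loss of lipid-probe fluorescence in the fish gall bladder, intestine or both, judged by eye; inactive = no fluorescence loss, or compound toxic to the fish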;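 note: larvae 5 to 7 days old with five fish per well; signal comes from phospholipase A2 cleavage of quenched PED6 carried via bile; overnight exposure to compound and PED6 before scoring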); conditions: Zebrafish larvae PED6 lipid processing, fluorescence scoring; screened at 20 µM (by protocol)
[14] = blockers of RIG-like receptor reporter activation – cell-based, Sendai virus stimulus, luciferase, 10K MLSCN set, TLR/RLR signaling modifier project, primary screen (AID 602276;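 active = inhibition at or above 50% at 10 µM; inactive = inhibition below 50%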;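 note: firefly luciferase from ISG56 promoter only with Renilla not read in this screen; 0% = Sendai virus plus DMSO and 100% = medium plus DMSO without virus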); conditions: HEK293 RL24 IRF3 luciferase reporter, at 10 µM, stronger effect = higher value
[15] = TLR3 IRF3 reporter activation blockers – cell-based, poly I:C stimulus, luciferase, 10K MLSCN set, primary screen (AID 602277;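 active = inhibition of the reporter signal at or above 50%; inactive = inhibition below 50%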); conditions: HEK293-TLR3 RL24 IRF3 luciferase reporter, at 10 µM, stronger effect = higher value

Cc1ccc(-n2ncc3c(Nc4cccc(C(=O)O)c4)ncnc32)cc1
normalised thallium flux (F/F0 slope) [1]: 0.00874 (inactive) | normalized thallium flux [2]: 0.00541 (inactive) | normalized thallium flux [3]: 0.0319 (inactive) | raw Tl+ flux slope (below DMSO = inhibition, above = activation) [4]: 0.0185 (inactive) | thallium flux slope [5]: 0.0099 (inactive)

Cc1ccc(N=Cc2c(O)n(-c3nccs3)c(=O)c3ccccc23)c(C)c1
normalised thallium flux (F/F0 slope) [1]: 0.000176 (active) | normalized thallium flux [2]: -0.00484 (active) | normalized thallium flux [3]: 0.0195 (active) | raw Tl+ flux slope (below DMSO = inhibition, above = activation) [4]: 0.0222 (active) | thallium flux slope [5]: 0.00674 (active)

O=C(Nc1ccn(Cc2ccccc2)n1)c1cccc(F)c1
normalised thallium flux (F/F0 slope) [1]: 0.00622 (inactive) | normalized thallium flux [2]: 0.00499 (inactive) | thallium flux rate (normalised fluorescence) [6]: 0.00698 (inactive) | raw Tl+ flux slope (below DMSO = inhibition, above = activation) [4]: 0.017 (active) | thallium flux slope [5]: 0.00931 (inactive)

COc1ccccc1-n1cnc2cc(NS(=O)(=O)c3ccccc3)ccc21
cell count [7]: 720 | inhibition [7]: -12.5% (inactive) | inhibition of aggregation [8]: 1.2% (inactive) | nuclei count [8]: 90.2% | inhibition [9]: -14.6% (inactive) | nuclei count [9]: 108% | fluorescence slope [10]: -0.46 (inactive) | NADPH fluorescence slope [11]: -1.9e-05 (inactive) | slope [12]: 0.00351 (inactive) | outcome [13]: inactive | normalised thallium flux (F/F0 slope) [1]: 0.00507 (inactive) | normalized thallium flux [2]: 0.00527 (inactive) | normalized thallium flux [3]: 0.0252 (active) | thallium flux rate (normalised fluorescence) [6]: 0.0068 (inactive) | thallium flux slope [5]: 0.00966 (inactive) | inhibition [14]: -18.8% (inactive) | inhibition [15]: 98.4% (active)

COc1cc(OC)cc(C(=O)NCCSCc2ccco2)c1
normalised thallium flux (F/F0 slope) [1]: 0.00951 (inactive) | normalized thallium flux [2]: 0.00654 (inactive) | normalized thallium flux [3]: 0.0289 (inactive) | raw Tl+ flux slope (below DMSO = inhibition, above = activation) [4]: 0.0187 (inactive) | thallium flux slope [5]: 0.0101 (inactive)

O=C(CNCc1cccs1)Nc1cc(S(=O)(=O)N2CCCC2)ccc1Cl
normalised thallium flux (F/F0 slope) [1]: 0.00507 (inactive) | normalized thallium flux [2]: 0.00419 (inactive) | normalized thallium flux [3]: 0.0229 (active) | raw Tl+ flux slope (below DMSO = inhibition, above = activation) [4]: 0.0155 (active) | thallium flux slope [5]: 0.0101 (inactive)

Cc1ccccc1NC(=S)NNC(=O)c1cccc(Br)c1
normalised thallium flux (F/F0 slope) [1]: 0.0117 (inactive) | normalized thallium flux [2]: 0.028 (active) | normalized thallium flux [3]: 0.0325 (inactive) | raw Tl+ flux slope (below DMSO = inhibition, above = activation) [4]: 0.0311 (active) | thallium flux slope [5]: 0.0126 (inactive)

Cc1ccc(OCC(=O)N2CCN(C(=O)c3cccnc3)CC2)cc1
normalised thallium flux (F/F0 slope) [1]: 0.00886 (inactive) | normalized thallium flux [2]: 0.00586 (inactive) | normalized thallium flux [3]: 0.0326 (inactive) | raw Tl+ flux slope (below DMSO = inhibition, above = activation) [4]: 0.0189 (inactive) | thallium flux slope [5]: 0.0114 (inactive)

Cn1c(C(=O)NCCc2ccsc2)cc2c(=O)n(C)c3ccccc3c21
normalised thallium flux (F/F0 slope) [1]: 0.00557 (inactive) | normalized thallium flux [2]: 0.00386 (inactive) | raw Tl+ flux slope (below DMSO = inhibition, above = activation) [4]: 0.0126 (active) | thallium flux slope [5]: 0.00931 (inactive)

O=S(=O)(c1cccc(S(=O)(=O)N2CCC(n3nnc4ccccc43)CC2)c1)N1CCCCC1
normalised thallium flux (F/F0 slope) [1]: 0.00996 (inactive) | normalized thallium flux [2]: 0.00678 (inactive) | thallium flux rate (normalised fluorescence) [6]: 0.00751 (inactive) | raw Tl+ flux slope (below DMSO = inhibition, above = activation) [4]: 0.0174 (active)

CC1Cc2ccccc2N1C(=O)CSc1nc2ccccc2o1 (centres undefined)
normalised thallium flux (F/F0 slope) [1]: 0.00599 (inactive) | normalized thallium flux [2]: 0.0054 (inactive) | raw Tl+ flux slope (below DMSO = inhibition, above = activation) [4]: 0.0143 (active) | thallium flux slope [5]: 0.00901 (inactive)

COc1ccc(C2/C=C\CN(S(=O)(=O)c3cccs3)CC(=O)N2Cc2ccc(F)cc2)cc1 (centres undefined)
normalised thallium flux (F/F0 slope) [1]: 0.00741 (inactive) | normalized thallium flux [2]: 0.00428 (inactive) | normalized thallium flux [3]: 0.0313 (inactive) | thallium flux rate (normalised fluorescence) [6]: 0.00682 (inactive) | thallium flux slope [5]: 0.00998 (inactive)

Source: PubChem BioAssay
